16 compounds from PubChem BioAssay (NCATS) can be followed below.

The other results are listed elsewhere or left out. A call without a number means that no potency is given here. Inconclusive results are not listed. Calls of active or inactive are those of the source. Calls come from the whole dose curve.
Potency is the fitted concentration of half-maximal effect.

The test relates to Hepatitis C virus NS3/4A protease. In words: Selectivity profile for inhibitors of NSP2Pro chikungunya virus (CHIKV): NS34A-HCV Counterscreen (AID 1964106). Note: nearly all actives have a fitted effect of over 55% in size. Particulars: HCV NS3/4A protease biochemical counterscreen; series mostly up to 50.9 µM. The text has this:
PI: Natalia J. Martinez Ph.D.
National Center for Advancing Translational Sciences (NCATS),
National Institute of Health (NIH), Rockville, Maryland
Chikungunya virus (CHIKV) is a mosquito-borne RNA virus that has emerged as one of the most important global arboviral threats in the last decade. Although the first CHIKV vaccine has recently been FDA approved for use in healthy adults at increased risk, to date, there are no available antiviral drugs for CHIKV infection. CHIKV nsP2 protease plays a crucial role in the processing of the viral polypeptide precursor to release enzymes required for viral replication, thus making it a promising drug target for antiviral discovery. Here, we established a high-throughput pipeline to identify small molecule inhibitors of nsP2 proteolytic activity. The pipeline is composed of a suite of 1,536-well in vitro assays to support quantitative high-throughput (qHTS) screening campaigns. Specifically, we developed a fluorescence resonance energy transfer (FRET)-based assay using a fluorogenic peptide substrate encompassing an endogenous cleavage site and purified recombinant protease domain (nsP2pro). Using this assay, we interrogated ~37,000 small molecules, including those in drug repurposing libraries as well as chemically diverse and medicinal chemistry-friendly compounds. Hits were selected for follow-up validation against full-length nsP2 and an additional peptide. FRET-based 1,536-well assays for papain, hepatitis C virus NS3-4A, and human furin proteases were implemented to characterize compound selectivity. […] Novel compounds were identified to be potential nsP2 inhibitors and molecular docking analyses were performed to explain the binding mode of selected hits. In vitro antiviral activity was evaluated against a subset of compounds using a high-throughput CHIKV infection assay. To our knowledge, the pipeline presented here is unprecedented for CHIKV antiviral discovery research.
PROTOCOL TABLE (as described by Inglese J, Shamu CE and Guy RK. 2007)
SEQUENCE No. (e.g., 1, 2, 3, etc.); […] (e.g., Cells, Incubation, Reagent, etc.); VALUE; DESCRIPTION.
1; Enzyme; 2 uL; 1,536-well solid-bottom, black plate (Greiner Bio One).
2; Compounds; 20 nL; Echo 655 acoustic dispenser (Beckman Coulter).
3; Incubation; 15 min; room temperature in the dark.
4: Reagent; 2 uL; Ac-DE-[Lys(5-TAMRA)]-EE-[Abu-psi(COO)Ala]-S-[Lys(ECLIPSE-7)]-amide.
5; Detection; Fluorescence; time 0, ViewLux microplate reader (PerkinElmer) 525 nm excitation, 598/25 nm emission
6; Incubation; 15 min; room temperature
7; Detection; Fluorescence; time 15; ViewLux microplate reader (PerkinElmer), 525 nm excitation, 598/25 nm emission.
NOTES (numbers refer to sequence numbers above).
1. Two microliter of NS3-4A HCV enzyme solution (5 nM final concentration) in assay buffer (20 mM Tris-HCl pH 8.0, 150 mM NaCl, with 0.01% Tween 20) were dispensed into a 1,536-well solid-bottom black plate (Greiner Bio One) using the Kalypsys Pintool Station.
2. Twenty nanoliter of compounds, positive control Aprotinin (50 uM final concentration), or neutral control DMSO were transferred to the assay plates. Compounds in counter-screen assays were tested at 11 concentrations, 1:3 dilution points from 25 uM to 0.42 nM.
3. The assay plates were incubated in the dark for 15 min.
4. After incubation, 2 uL of 0.625 uM substrate (Ac-DE-[Lys(5-TAMRA)]-EE-[Abu-psi(COO)Ala]-S-[Lys(ECLIPSE-7)]-amide) in assay buffer (for NS3-4A assay) was added using the Kalypsys Pintool Station.
5-7. Plates were immediately read at time 0 then covered with stainless steel gasket lids and incubated for 15 min at room temperature in the dark. Fluorescence intensity in the assay plates were again read after incubation using the ViewLux imager equipped with Tamara fluorescence optics. The change in fluorescence intensity over the 15-min reaction period was normalized against DMSO and inhibitor controls as described below.
[…]
On the technique in general: Counterscreens check selectivity or assay interference.
In the case of `CCOc1ccc(N(Cc2ccccc2)C(=O)c2nc(S(C)(=O)=O)ncc2Cl)cc1`, the Potency result is “inactive”.

Take `N#CSc1cc(SC#N)c(N)nc1N`: the Potency entry was “inactive”. For `CO[C@]1(NC(=O)CSC(F)F)C(=O)N2C(C(=O)O)=C(CSc3nnnn3CCO)CO[C@H]21`, the Potency entry is “inactive”. `O=C(O)c1cccc(-n2[nH]c(-c3ccccc3)cc2=O)c1`: the Potency entry is “inactive”.

On to `Cc1c(S(=O)(=O)O)oc2c1C(=O)C(=O)c1c-2ccc2c1CCCC2(C)C`, for which the Potency entry is “inactive”. Take `C=Cc1c(C)c2cc3nc(cc4[nH]c(cc5nc(cc1[nH]2)C(C)=C5CCC(=O)O)c(CCC(=O)OC)c4C)[C@@]1(C)C3=CC=C(C(=O)OC)[C@H]1C(=O)OC`: the Potency entry is “inactive”. Take `CCOc1ccc(NC(=O)c2c(NC(=O)Cc3ccccc3)sc3c2CCC(C)C3)cc1` (stereo unspecified): the Potency entry was “inactive”.

Consider `CC(=O)N[C@@H](C(=O)O[C@H]1CCC(C)(C)[C@@H]2CCC3=C(COC3=O)[C@@]12C)C(C)C`, for which the Potency result is “inactive”.

Consider `CC1=C(/C=C/C(C)=C/C=C/C(C)=C/C=C/C=C(C)/C=C/C=C(C)/C=C/C2=C(C)CCCC2(C)C)C(C)(C)CCC1`, for which the Potency result is “inactive”.

Turning to `CCOc1ccc(NC(=O)c2c(NC(=O)Cc3ccccc3)sc3c2CCCCC3)cc1`, the Potency result was “inactive”. With `C[C@@H]1O[C@@H](O[C@@H]2[C@@H](O)[C@H](OCCc3ccc(O)c(O)c3)O[C@H](CO[C@@H]3O[C@H](CO)[C@@H](O)[C@H](O)[C@H]3O)[C@H]2OC(=O)/C=C/c2ccc(O)c(O)c2)[C@H](O)[C@H](O)[C@H]1O` the entry was “inactive”. For `COC([CH2][Hg])CNC(=O)c1ccccc1OCC(=O)O` (stereo unspecified), the Potency is 1.63 µM (active). With `C[C@@H]1C[C@@H](O)[C@@]23CO[C@]2(CO)C[C@@H](O)CC3[C@@]12CC(c1ccoc1)OC2=O` (stereo partly specified) the figure was 11.3 µM (active). Consider `Cn1nnnc1Sc1ncnc2n[nH]c(-c3cccc(S(C)(=O)=O)c3)c12`, for which the Potency is 316 µM (active). With `C=CC(=O)c1ccc2ccccc2c1` the entry was “inactive”; with `CCC(C)C(=O)OC1C(C)C2(O)C(C=C(CO)CC3(O)C(=O)C(C)=CC32)C2C(C)(C)C12OC(=O)C(C)C` (stereo unspecified), “inactive”.
